Results taken from PubChem BioAssay (EPA / NIEHS).
Inconclusive results are not listed. Activity calls are given as the source filed them. The calls were made as follows, unless noted: active = hit-call score of the fitted dose curve at least 0.9, where 1 is the maximum; inactive = score below 0.9.

Key:
[1] = CCTE_Harrill_HTTr_Viability_MCF7: CCTE's 6-hour Cell Viability Assessment for the High-Throughput Transcriptomics (HTTr) Platform, in MCF-7 cells cultured in DMEM + 10% fetal bovine serum, Harrill Lab (AID 2284010)
Summary of the method: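 Read-out is propidium iodide gain of signal by high-content imaging, reflecting membrane integrity loss. Measurements are taken 6 h after dosing, eight concentrations per chemical, with DMSO serving as baseline for bidirectional curve fitting.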

[2] = CCTE_Harrill_HTTr_Apoptosis_MCF7: CCTE's 6-hour Apoptosis Assessment for the High-Throughput Transcriptomics (HTTr) Platform, in MCF-7 cells cultured in DMEM + 10% fetal bovine serum, Harrill Lab (AID 2284011)
Summary of the method: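 MCF-7 (DMEM + 10% FBS), 384-well; 8-pt dilution series, 6 h chemical exposure; caspase-3/7 activation via CellEvent Caspase 3/7 Green, HCI; bidirectional fit vs DMSO.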

[3] = CCTE_Shafer_MEA_dev_firing_rate_mean: CCTE's Neural Network Formation Assay for Mean Firing Rate, Shafer Lab (AID 2284031);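 also: curve fitted for loss of firing so AC50 reflects decreased mean firing rate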
Summary of the method: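 Steps: seed rat cortical cells (1.5 x 10^5/well) with laminin on PEI-coated MEA; dose day 0; record DIV 5/7/9/12, full media and compound exchange after DIV 5 and 9 recordings; compute well-mean firing rate AUC.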

[4] = CCTE_Shafer_MEA_dev_per_burst_spike_percent: CCTE's Neural Network Formation Assay for Percent of Spikes in a Burst, Shafer Lab (AID 2284032);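 also: fitted as a decrease in burst spike percentage below DMSO baseline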
Summary of the method: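 Value is trapezoidal AUC over recordings on days 5, 7, 9 and 12 of the well-mean fraction of spikes falling in single-electrode bursts; rat cortical cultures exposed continuously from plating, treatment renewed DIV 5 and 9, fitted downward against DMSO.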

[5] = CCTE_Shafer_MEA_dev_active_electrodes_number: CCTE's Neural Network Formation Assay for Number of Active Electrodes, Shafer Lab (AID 2284040; active = hit-call score of the fitted dose curve at least 0.9, where 1 is the maximum;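 also: potency for loss of active electrodes versus DMSO so lower counts are hits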)
Summary of the method: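 Counts electrodes per well firing at least 5 spikes/min, recorded on days 5, 7, 9 and 12 in rat cortical cultures dosed continuously from plating (treatment refreshed DIV 5, 9). Value is the area under the curve over recordings, fitted downward relative to DMSO.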

[6] = CCTE_Shafer_MEA_dev_bursting_electrodes_number: CCTE's Neural Network Formation Assay for Number of Bursting Electrodes, Shafer Lab (AID 2284043; active = hit-call score of the fitted dose curve at least 0.9, where 1 is the maximum;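 also: potency is for loss of bursting electrodes relative to DMSO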)
Summary of the method: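 Counted: electrodes with burst rate ≥1 per 2 min in each well. Cells: primary rat cortex, 1.5 x 10^5/well, on 16-electrode MEA wells. Exposure: DIV 0–12, compound renewed DIV 5 and 9. Recording days 5, 7, 9, 12; AUC vs DMSO baseline.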

[7] = CCTE_Shafer_MEA_dev_per_burst_interspike_interval: CCTE's Neural Network Formation Assay for Burst Interspike Interval, Shafer Lab (AID 2284044);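 also: potency for a decrease of within-burst interspike interval below DMSO level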
Summary of the method: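 Neurons from rat cortex plated onto PEI-coated MEA wells with laminin […] at 1.5 x 10^5 cells/well, then treated from day 0. Media and compound fully replaced on DIV 5 and 9. Extracellular spontaneous firing recorded four times; interspike interval per burst summarised as AUC.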

[8] = CCTE_Shafer_MEA_dev_burst_duration_mean: CCTE's Neural Network Formation Assay for Mean Burst Duration, Shafer Lab (AID 2284045);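 also: curve fitted for loss meaning shorter burst duration than DMSO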
Summary of the method: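 Network-formation assay in primary rat cortical neurons; treatment spans twelve days of development. Mean burst duration per well is integrated by trapezoidal AUC and fitted in the loss-of-signal direction against DMSO baseline.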

[9] = CCTE_Shafer_MEA_dev_interburst_interval_mean: CCTE's Neural Network Formation Assay for Mean Interburst Interval, Shafer Lab (AID 2284046);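 also: well-mean interburst interval of bursting electrodes as AUC over four recording days; curve fitted for decrease in interburst interval relative to DMSO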
Summary of the method: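 Rat cortical neurons, 1.5 x 10^5 cells/well, 48-well MEA; compound from day 0 through DIV 12, media and treatment renewed DIV 5/9. Recordings DIV 5, 7, 9, 12; well-mean interburst interval → trapezoidal AUC, loss direction vs DMSO.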

[10] = CCTE_Shafer_MEA_dev_network_spike_number: CCTE's Neural Network Formation Assay for Number of Network Spikes, Shafer Lab (AID 2284048);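 also: synchronized bursts across electrodes counted on days 5 7 9 12 and integrated as AUC; fit as a loss of signal meaning fewer network spikes than DMSO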
Summary of the method: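 Extracellular recordings from 16-electrode wells track network formation in rat cortical cultures under continuous treatment from plating. The endpoint is network spike number, expressed as AUC across DIV 5–12 relative to DMSO vehicle.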

[11] = CCTE_Shafer_MEA_dev_network_spike_peak: CCTE's Neural Network Formation Assay for Mean Number of Electrodes in Network Spike, Shafer Lab (AID 2284049);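 also: fitted for loss of signal meaning fewer electrodes in network spikes than DMSO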
Summary of the method: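 Continuous 12-day exposure of rat cortical cultures, starting at plating, on MEA plates. Endpoint: electrodes participating in network-spike peaks, AUC across DIV 5–12, DMSO as negative control.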

[12] = CCTE_Shafer_MEA_dev_spike_duration_mean: CCTE's Neural Network Formation Assay for Mean Spike Duration, Shafer Lab (AID 2284051);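 also: mean network spike duration pooled as area under curve over DIV 5 to 12 recordings; potency for a decrease in mean network spike duration versus DMSO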
Summary of the method: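 Rat cortical primary cultures, 48-well MEA (16 electrodes/well); compound from plating, renewed DIV 5, 9. Network spike duration (AxIS adaptive detector) recorded DIV 5/7/9/12, combined as trapezoidal AUC; loss direction vs DMSO.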

[13] = CCTE_Shafer_MEA_dev_per_network_spike_spike_number_mean: CCTE's Neural Network Formation Assay for Mean Number of Spikes in a Network Spike, Shafer Lab (AID 2284053)
Summary of the method: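 Rat cortical primary cultures on 48-well MEA; compound from day 0, re-dosed with full media change DIV 5, 9. Recorded DIV 5, 7, 9, 12; spikes in 0.05 s window at network-spike peak ÷ total network spikes; AUC; loss vs DMSO.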

[14] = CCTE_Shafer_MEA_dev_per_network_spike_spike_percent: CCTE's Neural Network Formation Assay for Percent of Spikes in a Network Spike, Shafer Lab (AID 2284054)
Summary of the method: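 Developing networks of rat cortical neurons are dosed at day 0 and recorded extracellularly four times up to day 12. The endpoint is the area under the curve of percent spikes in network spikes, fitted in the negative direction relative to DMSO.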

[15] = CCTE_Shafer_MEA_dev_LDH: CCTE's Lactate Dehydrogenase Assay for Cytotoxicity in the Neural Network Formation Assay, Shafer Lab (AID 2284068; active = hit-call score of the fitted dose curve at least 0.9, where 1 is the maximum;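 also: exposure for twelve days from plating with re-dosing on DIV 5 and 9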)
Summary of the method: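 Rat cortical primary neurons, MEA culture; dosing day 0–12, full medium plus compound exchange DIV 5, 9. Read-out: LDH enzyme activity, spectrophotometric. DMSO = negative control/baseline; signal loss → cytotoxicity.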

[16] = CCTE_Shafer_MEA_dev_AB: CCTE's Alamar Blue Assay for Cytotoxicity in the Neural Network Formation Assay, Shafer Lab (AID 2284083; active = hit-call score of the fitted dose curve at least 0.9, where 1 is the maximum;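 also: resazurin reduction fluorescence as viability of cultured neurons; twelve days of exposure from plating with re-dosing on DIV 5 and 9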)
Summary of the method: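 Rat cortical primary cultures, 1.5 x 10^5 cells/well on MEA; continuous compound exposure over 12 days of network development, re-dosed with full medium change DIV 5 and 9. Alamar Blue fluorescence; loss of signal = cytotoxicity vs DMSO baseline.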

[17] = CCTE_Shafer_MEA_dev_mutual_information_norm: CCTE's Neural Network Formation Assay for Mutual Information Normalization, Shafer Lab (AID 2284091);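 also: mutual information between electrodes summarised as area under curve across four recording days; potency is for a decrease in mutual information relative to DMSO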
Summary of the method: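 Exposure of primary rat cortical neurons began at plating and ran to DIV 12, with full media and treatment renewal after DIV 5 and 9 recordings. Mutual information AUC (DIV 5–12) was analysed for loss versus DMSO.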

[18] = CCTE_Shafer_MEA_dev_correlation_coefficient_mean: CCTE's Neural Network Formation Assay for Mean Correlation Coefficient, Shafer Lab (AID 2284093);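 also: well mean pairwise spike train correlation integrated as AUC over recording days 5 to 12; potency fitted for loss of correlation relative to DMSO vehicle wells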
Summary of the method: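 Rat cortical cultures, 1.5 x 10^5 cells/well, dosed from day 0 for 12 days. Spontaneous spikes recorded DIV 5/7/9/12; electrode-pair correlation coefficients averaged, AUC taken. Fit in loss direction vs DMSO.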

[19] = UKN2_HCS_IMR90_neural_migration: University of Konstanz (UKN) Leist Lab Neural Crest Cell Migration Assay in human induced IMR90 Pluripotent Stem Cells (UKN2) (AID 2284204); conditions: actives raise or lower the signal
Summary of the method: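 Using a 96-well stopper format with PLO/laminin/fibronectin coating, neural crest cells from iPSC migrate in cytokine-supplemented N2-S medium; after 24 h, chemicals are applied for a further 24 h, then cells are imaged after dye staining.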

[20] = IUF_NPC1b_proliferation_BrdU_72hr: Leibniz Research Institute for Environmental Medicine (IUF) 72-hour Neural Progenitor Cell Bromodeoxyuridine (BrdU) Proliferation Assay (NPC1b) (AID 2284207)
Summary of the method: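 Neural progenitor spheres of human fetal origin are treated for three days; BrdU added for the last 16 h is quantified by luminescence ELISA, with DMSO as baseline and EGF/FGF omission as positive control.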

[21] = IUF_NPC1a_proliferation_area_72hr: Leibniz Research Institute for Environmental Medicine (IUF) 72-hour Neural Progenitor Cell Proliferation Area Assay (NPC1a) (AID 2284208)
Summary of the method: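 Spheres of 0.3 mm are plated singly in growth-factor medium and exposed from day 0. After three days at 37C and 5% CO2, sphere area is measured by phase contrast imaging, with activity referenced to DMSO.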

[22] = IUF_NPC1_viability_72hr: Viability Assessment at 72 hours in the Leibniz Research Institute for Environmental Medicine (IUF) Neural Progenitor Cell Proliferation Assay (NPC1) (AID 2284209)
Summary of the method: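 Spheres of primary human neural progenitors were plated singly in proliferation medium and treated for 72 h. Mitochondrial reduction of resazurin was then measured by fluorescence and analysed against DMSO controls.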

[23] = CCTE_Mundy_HCI_Cortical_Synap_Neur_Matur_NeuriteSpotCountPerNeuriteLength: CCTE's Synaptogenesis and Neurite Maturation Assay in rat cortical cells for Neurite Spot Count per Neurite Length, Mundy Lab (AID 2284210)
Summary of the method: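 Neurite-associated synapse density (synaptophysin puncta per unit neurite length) is measured by fluorescence high-content imaging in rat cortical cultures treated from DIV 7 and fixed at DIV 12, with DMSO as negative control.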

[24] = CCTE_Mundy_HCI_Cortical_Synap_Neur_Matur_BPCount: CCTE's Synaptogenesis and Neurite Maturation Assay in rat cortical cells for Branch Point Count, Mundy Lab (AID 2284211)
Summary of the method: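 HCI read-out of branch points from MAP2/synaptophysin/Hoechst immunofluorescence; rat cortical cultures, AraC DIV 5, dosing DIV 7, fixed DIV 12; fit in positive direction vs DMSO baseline.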

[25] = CCTE_Mundy_HCI_Cortical_NOG_NeuriteCount: CCTE's Neurite Outgrowth Assay in rat cortical cells for Neurite Count, Mundy Lab (AID 2284212);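 also: cells fixed about two days after chemical exposure began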
Summary of the method: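 Rat cortical primary cells; compound added 2 h post-plating, 1/10 dilution of working solution. Anti-betaIII-tubulin/AF488 ICC; ArrayScan neurite count vs DMSO.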

[26] = CCTE_Mundy_HCI_Cortical_NOG_NeuriteLength: CCTE's Neurite Outgrowth Assay in rat cortical cells for Neurite Length, Mundy Lab (AID 2284213);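 also: neurites imaged about 48 to 50 h after chemical exposure began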
Summary of the method: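 First, rat primary cortical cells were plated and, 2 h later, given test chemical as a 1/10 dilution. Finally, βIII-tubulin immunostaining enabled automated imaging of neurite length.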

Measured: AC50

CC(CNC(=S)[S-])NC(=S)[S-].[Zn+2] (stereo unspecified)
active: [3] 6.97 µM | [4] 17.4 µM | [5] 16.8 µM | [6] 15 µM | [7] 26.2 µM | [8] 9.67 µM | [9] 50 µM | [10] 8.44 µM | [11] 20.9 µM | [12] 8.64 µM | [13] 24.7 µM | [14] 91.5 µM | [15] 39.4 µM | [16] 32.2 µM | [17] 4.05 µM | [18] 19.7 µM | [20] 50 µM | [24] 50 µM | [25] 31.5 µM | [26] 27.6 µM
inactive: [1] | [2] | [19] | [21] | [22] | [23]
